Hits are enriched below; roughly 1.2% of the tested compounds scored in any of these assays.
NS1 function inh – blocks influenza NS1 protein function; Potency, µM (titrated, usually from 46.1 µM), for the others: at the highest dose activity, positive = more growth; 270,000 compounds, 0.4% hits; AID 2326; calls by dose curve; note: potency is the fitted concentration of half-maximal effect; actives are rising curves; nearly all actives have a fitted effect of over 50% in size
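Growth recovery, yeast-based: influenza A NS1 expressed in S. cerevisiae causes slow growth, and suppressors are detected by OD600. The parent strain without NS1 is used as positive control.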
AMA1 RON2 block – inhibitors of Plasmodium falciparum AMA1-RON2 interaction; AlphaScreen AMA1-biotinylated RON2 peptide binding; Potency, µM (doses to about 58.2 µM), for the others: at the top dose activity change, negative = inhibition, most hits filed as inhibitors; 360,000 compounds, 0.2% hits;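 note: potency is the fitted concentration of half-maximal effect; 0% = vehicle wells and -100% = peptide control; nearly all actives have a fitted effect of over 45% in size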
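AMA1 (3D7) with his tag at 25 nM final met compounds first, then biotinylated RON2 peptide at 25 nM; detection used donor plus acceptor beads, 10 µg/mL apiece, read by AlphaScreen after 30 min at room temperature.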
LmPK inhibitor – blocks Leishmania mexicana pyruvate kinase activity; purified LmPK, Kinase-Glo ATP luminescence, 1 h; Potency, µM (top dose mostly 57.5 µM), for inactives: at the top dose activity change, negative = inhibition, hits mostly inhibitors; 290,000 compounds, 0.37% hits; note: potency is the fitted concentration of half-maximal effect; % is set by controls: 0 for no effect and ±100 for the full control effect
Target sequence (Q27686 whole entry, looked up): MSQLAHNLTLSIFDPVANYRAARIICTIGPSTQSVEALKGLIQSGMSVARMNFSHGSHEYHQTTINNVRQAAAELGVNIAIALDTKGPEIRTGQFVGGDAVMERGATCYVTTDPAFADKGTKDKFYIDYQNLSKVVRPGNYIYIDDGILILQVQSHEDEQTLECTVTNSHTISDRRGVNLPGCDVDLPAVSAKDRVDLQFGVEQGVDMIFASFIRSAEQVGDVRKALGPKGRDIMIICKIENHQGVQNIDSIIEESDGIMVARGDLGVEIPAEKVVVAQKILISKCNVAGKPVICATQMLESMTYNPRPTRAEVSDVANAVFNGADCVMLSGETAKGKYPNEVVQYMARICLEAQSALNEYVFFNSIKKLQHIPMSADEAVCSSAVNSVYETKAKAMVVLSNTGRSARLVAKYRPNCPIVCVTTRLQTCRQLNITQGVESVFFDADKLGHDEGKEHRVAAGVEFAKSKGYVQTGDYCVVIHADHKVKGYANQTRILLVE
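Screened at intermediate enzyme activity to detect both inhibitors and activators: LmPK at 0.1 nM, with a 0.5 nM enzyme column as activation reference. PEP 0.5 mM, ADP 0.1 mM; ATP detected by luminescence after 1 h.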
FBPA Giardia inh – Giardia lamblia aldolase inhibition; Potency, µM (series often up to 59.6 µM), inactives show at the highest dose activity, negative = inhibition, usual class: inhibitors; 290,000 compounds, 0.71% hits; AID 2451; purified Giardia FBPA; note: potency is the fitted concentration of half-maximal effect; % is set by controls: 0 for no effect and ±100 for the full control effect; nearly all actives have a fitted effect of over 55% in size
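Giardia FBPA (40 nM reagent) was preincubated 10 min at RT with compound (up to 57.5 uM final), then substrate plus GAPDH/TPI/NAD/arsenate coupling system with diaphorase/resazurin was added; resorufin fluorescence (525/598 nm) was read after 20 min.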
Tb PYK inh – blocks Trypanosoma brucei pyruvate kinase. Q57TT1. TbPYK enzyme, Kinase-Glo Plus ATP luminescence, 45 min. Potency, µM (doses to about 76.8 µM), without a hit: at the top dose activity, negative = inhibition, most hits filed as inhibitors. 410,000 compounds, 0.12% hits. AID 624173; note: potency is the fitted concentration of half-maximal effect; % is set by controls: 0 for no effect and ±100 for the full control effect; nearly all actives have a fitted effect of over 50% in size
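Screened from lowest to highest concentration, compounds were pinned into TbPYK/substrate mixtures, and ADP (130 uM final) was added. Plates sat at room temperature for 45 min prior to Kinase-Glo Plus detection by luminescence.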
LmPK inh confirm – Inhibits Leishmania mexicana pyruvate kinase, confirmation | shares compounds with LmPK inhibitor | purified LmPK, Kinase-Glo ATP luminescence, 1 h | Potency, µM (highest dose often 57.5 µM), inactives show at the top dose activity change, negative = inhibition, actives largely listed as inhibitors | 150 compounds, 40% hits;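 active = compounds giving a full or partial concentration-response curve, as inhibitors or activators; inconclusive = weak, top-dose-only or unclear curve responses; inactive = no response at any tested dose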
Numbers without * were called inactive; ? = inconclusive; / = no result given; [ ] = remark or other dose. Unless noted, calls come from the whole dose curve; as a rule, active = well fitted curve in the direction sought with a large enough effect; inconclusive = small, poorly fitted or top-dose-only effect, or another doubt; inactive = no such curve, though single readings can be large; an effect the other way counts as inactive or inconclusive.

SMILES | NS1 function inh | AMA1 RON2 block | LmPK inhibitor | FBPA Giardia inh | Tb PYK inh | LmPK inh confirm
CCOc1ccc(OCC(=O)Nc2nccs2)cc1 | -9% | 25% | 10µM* | 0% | 22µM* | 13µM*
O=C(Nc1ccc2c(c1)OCCO2)c1ccccn1 | 0% | 14% | 5µM* | -3% | ? | 18µM*
Cn1ncc(N=Cc2ccccc2)c1C(N)=O | -4% | 7% | 4% | -25% | -1% | /
Cn1cc(C=C2C(=O)NC(=O)NC2=O)c2ccccc21 | 3% | 0% | -2% | 18% | 6% | /
CCCn1c(C)nc2c(NCCN3CCCC3)nc(C)nc21 | / | / | / | 1% | / | /
CCOc1ccc(/C=N/NC(=O)c2c(-c3ccccc3)noc2C)cc1 | 18% | 34% | 4% | 4% | 0% | /
COc1ccc(C(=O)Nc2scc(-c3ccc(Cl)cc3Cl)c2C(N)=O)cc1 | 8% | 0% | 5% | -7% | 4% | 0%
CC(=O)Oc1ccc(-c2nc(-c3cccnc3)no2)cc1 | -19% | -2% | 5µM* | 1% | 0% | 5.8µM*
CCCCNC(=O)CCCCn1c(=S)[nH]c2c([nH]c3ccc(OC)cc32)c1=O | / | 93% | -2% | 4% | -12% | /
CC(C)C[C@H](NC(=O)[C@H](CC(C)C)NC(=O)[C@H](CCC(N)=O)NC(=O)[C@H](CO)NC(=O)[C@@H]1CCCN1C(=O)[C@H](CO)NC(=O)[C@H](CO)NC(=O)[C@@H](NC(=O)[C@H](Cc1cnc[nH]1)NC(=O)[C@H](CCC(=O)O)NC(=O)[C@H](Cc1ccc(O)cc1)NC(=O)[C@H](CCCCN)NC(=O)[C@H](CCC(N)=O)NC(=O)[C@H](Cc1ccc(O)cc1)NC(=O)[C@H](CC(=O)O)NC(=O)[C@@H](NC(=O)[C@@H]1CCCN1C(=O)[C@H](CC(=O)O)NC(=O)[C@H](CC(N)=O)NC(=O)[C@H](CC(=O)O)NC(=O)CNC(=O)[C@H](CC(=O)O)NC(=O)[C@@H]1CCCN1C(=O)[C@H](CCC(N)=O)NC(=O)[C@H](Cc1ccc(O)cc1)NC(=O)[C@H](C)NC(=O)[C@H](Cc1c[nH]c2ccccc12)NC(=O)[C@H](Cc1ccccc1)NC(=O)[C@@H](NC(=O)[C@@H](N)CO)[C@@H](C)O)[C@@H](C)O)[C@@H](C)O)C(=O)N[C@@H](C)C(=O)N1CCC[C@H]1C(=O)NCC(=O)N[C@@H](CC(=O)O)C(=O)N[C@@H](Cc1ccc(O)cc1)C(=O)O | / | / | / | 0% | / | /
Cc1ccc(C(=O)n2c(N)nc3ccccc32)cc1 | -6% | 61% | 5µM* | 0% | -25% | 33µM*
Cc1ccc(C(=O)O/N=C(\N)c2ccccc2)c(Cl)c1 | -42% | 29% | 4.5µM* | -5% | ? | 18µM*
Cc1nc2c(-c3ccccc3)c(C)[nH]n2c(=O)c1Cc1ccc(Br)cc1 | / | / | / | / | 1% | /
Oc1ccc(C23CC4CC(CC(C4)C2)C3)cc1O | -63% | -22% | 0.28µM* | -6% | ? | -13%
COn1c(SCc2ccc(Cl)cc2)nc2ccccc2c1=O | -47% | 19% | 8% | 1% | -25% | 2%
COc1ccccc1N1CCN(CCC(=O)Nc2ccc3c(c2)OCO3)CC1 | -4% | -5% | 0% | 2% | -15% | /
O=C(CSc1n[nH]c(-c2cccs2)n1)NCc1cccs1 | 5% | -14% | 0% | -14% | 0% | /
CC(C)[C@H](N)c1nnc(SCc2ccc(Cl)cc2)o1 | 8% | 2% | -1% | -4% | 0% | -2%
CC(=O)N1CCc2[nH]c3ccc(C)cc3c2C1 | -2% | 4% | -7% | 1% | -19% | /
COc1ccc(CN2CCN(Cc3cccc(F)c3)CC2)cc1OC | 4% | -20% | -1% | ? | 4% | /
Cc1oc(-c2cccc(Br)c2)nc1CSc1nc2ncccc2[nH]1 | / | / | / | / | -1% | /
CC(=O)OCC1OC(C#Cc2ccccc2)C=CC1OC(C)=O (stereo unspecified) | / | / | / | -3%[12.9 µM] | / | /
COc1ccc2c(c1-c1c3c(cc(Br)c1OC)CCCC3)CCCC2 | / | / | / | 0% | / | /
O=C(/C=C/c1ccc2c(c1)OCO2)c1ccccn1 | -54% | 0% | 5µM* | ? | ? | 21µM*
O=C1C(c2cc(=O)c3ccccc3[nH]2)=C(O)c2ccccc21 | 11% | -18% | 4µM* | ? | 8.9µM* | ?
SMILES | NS1 function inh | AMA1 RON2 block | LmPK inhibitor | FBPA Giardia inh | Tb PYK inh | LmPK inh confirm
O=C1OC2(CCCCC2)CC2=C1C1O[C@](CCCCN3C(=O)c4ccccc4C3=O)(Cc3ccccc31)O2 | -1% | / | -5%[11.5 µM] | 2%[12.9 µM] | / | /
c1ccc(-c2noc(-c3ccno3)n2)nc1 | 2% | 7% | -9% | -3% | 0% | /
CCOC(=O)N1CCc2c(sc3c2c(=O)n(Cc2ccccc2)c(=O)n3CC(=O)Nc2cccc(CC)c2)C1 | / | / | / | / | -2% | /
O=C1c2ccccc2-c2nnc(-c3ccccc3)cc21 | -32% | -7% | 2.8µM* | -10% | ? | 7.3µM*
CN(Cc1cn(C)nc1-c1cccc(Cl)c1)CC1CCCCO1 (stereo unspecified) | 2% | -13% | 8% | 1% | -3% | -2%
CN=c1scc(-c2ccco2)n1/N=C/c1ccc(O)c(O)c1 | / | -12% | 5.6µM* | ? | -14% | ?
Cc1cnccc1CN(C)Cc1cn(C)nc1-c1cccc(Cl)c1 | 1% | 32% | 8% | 0% | -9% | 0%
CCOc1ccc(NC(=O)Nc2ccccc2C(N)=O)cc1 | -1% | -11% | 3.2µM* | 2% | -15% | 10µM*
c1ccc(-c2nc(-c3ccccn3)no2)cc1 | -6% | 8% | 3.5µM* | -2% | ? | 15µM*
Nc1ccc2nc(-c3ccccc3)sc2c1 | -10% | 13% | 8.9µM* | -11% | ? | 16µM*
O=S(=O)(NCC(c1ccco1)N1CCOCC1)c1ccc(F)cc1 (stereo unspecified) | / | / | / | / | 1% | /
Cc1cccc(Cn2c(SCc3ccc(C(=O)NCc4cccs4)cc3)nc3ccncc32)c1 | / | / | / | / | -9% | /
CCOc1ccc(/C=N/NC(=O)COc2ccccc2-c2ccccc2)cc1 | 19% | 3% | 4% | 0% | 2% | 1%
O=CCCCC=O | / | / | / | / | 2% | /
COc1ccc(NC(=O)c2oc3ccc(S(=O)(=O)N(C)C4CCCCC4)cc3c2C)cc1Cl | / | / | / | / | -15% | /
Cc1cnccc1CN(C)Cc1cn(C)nc1-c1ccc(Oc2ccccc2)cc1 | -4% | -16% | -2% | -10% | -5% | -9%
O=C(c1ccccc1)c1cc2ccc(O)cc2oc1=O | -2% | -13% | 3.5µM* | 14% | ? | 7.3µM*
CC(C)ON(C(C(=O)NO)C(C)C)S(=O)(=O)c1ccc(-c2ccccc2)cc1 (stereo unspecified) | / | / | / | 0% | / | /

Screening data: PubChem BioAssay, National Center for Advancing Translational Sciences (NCATS)
